Source: PubChem BioAssay
IL-1B inflam inh: inflammasome signaling inhibition, IL-1 beta readout. activity change, % at 57.5 µM. AID 743279. THP-1 LPS/ATP IL-1B secretion, AlphaLISA, 16 h; hits give low values. hit rate 4.7% among 360,000; in the data active = activity change below about -50%; inconclusive = mostly about -30% to -49%; note: % is set by controls: 0 for no effect and ±100 for the full control effect
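Secreted IL-1B measured by AlphaLISA bead assay after 16 h compound exposure of THP-1 cells; compounds (final up to 57.5 uM) added 1 h before LPS (250 ng/mL) and ATP (1.25 mM) stimulation; lower signal means less secretion.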
TDP1 inh: TDP1 (human) enzyme inhibition | Q9NUW8 | recombinant TDP1, AlphaScreen DNA substrate cleavage | Potency, µM (titrated, usually from 130 µM), for inactives: at the highest dose activity change, negative = inhibition, most hits filed as inhibitors | hit rate 0.28% among 350,000 | AID 485290; note: potency is the fitted concentration of half-maximal effect; % is set by controls: 0 for no effect and ±100 for the full control effect; nearly all actives have a fitted effect of over 40% in size
Target sequence (Q9NUW8 whole entry, looked up): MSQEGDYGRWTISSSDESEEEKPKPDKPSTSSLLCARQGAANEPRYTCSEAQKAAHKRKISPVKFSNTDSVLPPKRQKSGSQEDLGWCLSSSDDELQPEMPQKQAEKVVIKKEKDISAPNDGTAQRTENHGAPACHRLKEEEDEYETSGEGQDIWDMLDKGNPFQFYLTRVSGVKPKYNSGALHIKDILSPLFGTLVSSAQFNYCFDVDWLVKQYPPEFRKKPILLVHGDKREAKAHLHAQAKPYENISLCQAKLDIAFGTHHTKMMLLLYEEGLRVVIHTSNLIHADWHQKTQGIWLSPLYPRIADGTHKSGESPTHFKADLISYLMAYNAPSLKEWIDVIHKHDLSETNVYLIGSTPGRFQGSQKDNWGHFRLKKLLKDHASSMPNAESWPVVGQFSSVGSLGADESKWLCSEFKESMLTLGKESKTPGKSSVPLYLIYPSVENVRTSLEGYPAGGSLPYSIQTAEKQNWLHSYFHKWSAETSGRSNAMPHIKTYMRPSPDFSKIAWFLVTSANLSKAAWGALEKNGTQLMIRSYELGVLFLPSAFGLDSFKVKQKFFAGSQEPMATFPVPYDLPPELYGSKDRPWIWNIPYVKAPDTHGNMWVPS
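Tdp1 1 nM final; 15 min RT w/ cpd; substrate 15 nM, 5 min; beads 10 ug/ml, 10 min; AlphaScreen read. Neg ctrl: no enzyme.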
TGFb inhibitor: inhibitors of TGF-b signaling; HepG2 CAGA-GFP TGF-b/SMAD3 reporter, GFP fluorescence, 18 h; TGF-beta stimulated, 500 pg/mL final; Potency, µM (highest dose often 46.1 µM), inactives show at the highest dose activity, negative = inhibition, actives largely listed as inhibitors; hit rate 1.2% among 410,000; AID 588855; note: potency is the fitted concentration of half-maximal effect; % is set by controls: 0 for no effect and ±100 for the full control effect; nearly all actives have a fitted effect of over 65% in size
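Cell-based qHTS in HEPG2 carrying a CAGA-GFP Smad reporter; compounds added before 500 pg/mL final TGF-beta, 18 h incubation at 37 degrees C, GFP fluorescence quantified per cell by imaging cytometry.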
DT40 TDP1 CPT: DT40-hTDP1 cell growth loss with CPT. chicken DT40 Tdp1-/-;hTDP1 cells + 20 nM CPT, ATP luminescence, 48 h. Potency, µM (series often up to 46.2 µM), for the others: top-dose activity change, negative = growth inhibition, actives largely listed as inhibitors. hit rate 12% among 420,000. AID 686979; note: potency is the fitted concentration of half-maximal effect; % is set by controls: 0 for no effect and ±100 for the full control effect; nearly all actives have a fitted effect of over 55% in size
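Chicken DT40 Tdp1-/- cells stably complemented with human TDP1 were seeded at 400 cells/well in medium containing 20 nM camptothecin, exposed to pin-transferred compounds, and grown at 37 °C for at least 48 hr. Viability was read as ATP luminescence.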
DT40 TDP1 no CPT: qHTS for Inhibitors of human tyrosyl-DNA phosphodiesterase 1 (TDP1): qHTS in cells in absence of CPT; hit rate 15% among 420,000; Potency, µM (series often up to 46.2 µM), for the others: top-dose activity change, negative = growth inhibition, usual class: inhibitors; AID 686978, 2013; DT40 Tdp1-/- hTDP1 cells, no CPT, ATP luminescence, 48 h; note: potency is the fitted concentration of half-maximal effect; % is set by controls: 0 for no effect and ±100 for the full control effect; nearly all actives have a fitted effect of over 55% in size
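No-CPT arm: Tdp1-/-;hTDP1 DT40 cells (400/well) plus compounds, incubated ≥48 hr at 37 °C. Readout CellTiter-Glo luminescence.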
HepG2 viability: HepG2 cytotoxicity, counter-screen for TGF-b inhibitors; AID 588856; HepG2 CAGA-GFP viability, ATP luminescence, 18 h; hit rate 0.76% among 410,000; Potency, µM (titrated, usually from 46.1 µM), without a hit: at the top dose activity change, negative = cytotoxicity, most hits filed as cytotoxic; note: potency is the fitted concentration of half-maximal effect
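CellTiter-Glo luminescence gave cytotoxicity after 18 hours at 37 degrees C. The cells were HepG2 CAGA-GFP in 1% FBS DMEM, stimulated with 500 pg/mL TGF-beta after compound addition. %Activity was normalised to no-cell wells (complete cell-killing) and DMSO (no toxicity), and curves were fitted and classified.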
Active calls of the source: *; ? = inconclusive; . = not tested or not shown; [ ] = dose if it differs, or a comment. Sampled rows, rich in hits. Any-hit rate of the full collection: about 19%. Unless noted, calls come from the whole dose curve; as a rule, active = well fitted curve in the direction sought with a large enough effect; inconclusive = small, poorly fitted or top-dose-only effect, or another doubt; inactive = no such curve, though single readings can be large; an effect the other way counts as inactive or inconclusive.

SMILES	IL-1B inflam inh	TDP1 inh	TGFb inhibitor	DT40 TDP1 CPT	DT40 TDP1 no CPT	HepG2 viability
O=C(NCc1cccnc1)/C(=C\c1ccc(-c2cccc(Cl)c2)o1)S(=O)(=O)c1ccccc1	-105*	8%	16µM*	4.6µM*	5.2µM*	-97%
Nc1c2c(nn1-c1ccccc1)CCC2	-2	.	4%	?	-8%	-104%
Cc1ccc(S(=O)(=O)N2CCOCC2)cc1NC(=O)COC(=O)/C=C/c1ccco1	0	28µM*	1%	-17%	?	-34%
CCOc1ccc(NS(=O)(=O)c2cc(NC(=O)CCC(=O)c3cccs3)ccc2Cl)cc1	-26	0%	?	29µM*	?	-33%
Cc1cc2c(cc1C)-n1nnnc1C(N1CCN(CC(=O)N3CCCC3)CC1)C(=O)N2 (stereo not drawn)	0	.	.	-21%	-17%	.
CCN(c1ccccc1)S(=O)(=O)c1ccc(NC(=S)NC(=O)c2cccs2)cc1	7	0%	?	?	23µM*	-4%
CCOC(=O)Nc1ccc2c(c1)N(C(=O)N1CCN(C)CC1)c1ccccc1CC2	-21	3%	-19%	-34%	?	-35%
COc1ccc(C(c2c(C)[nH][nH]c2=O)c2c(C)[nH][nH]c2=O)cc1Br	-29	5%	-11%	-6%	?	-24%
CCN1CCN(CCCNC(=O)c2ccc(/C=C3/Sc4ccccc4N(Cc4ccccc4F)C3=O)cc2)CC1	?	3%	?	16µM*	15µM*	11µM*
C[C@]12CCC3c4ccc(O)cc4CCC3C1CC(O)C2O (stereo partly drawn)	.	10%[56.1 µM]	.	2%	8%	.
COc1ccc(-c2sc3ccc(N4CCOCC4)cc3c2C#CCCO)cc1	44	6%	?	6.5µM*	4.6µM*	-41%
S=c1[nH]nc(-c2ccccc2Cl)n1CC1CCCO1 (stereo not drawn)	19	-5%	-9%	-1%	0%	-1%
COc1cc2oc(=O)cc(CN3CCOCC3)c2cc1Cl	-12	.	-6%	-16%	-14%	1%
COCCOc1cc(NC(=O)c2sccc2Oc2ccc([N+](=O)[O-])cc2F)c(Cl)cc1Cl	-14	0%	?	?	18µM*	-7%
O=c1c(-c2cccs2)nc2cnc(N3CCOCC3)nc2n1CCc1ccccc1	.	.	.	2%	22%	.
CC(C)c1cc(C(=O)NCc2ccc(F)cc2)no1	.	-2%	.	1%	-11%	-3%
COc1ccccc1Nc1c2c(nc3ccccc13)CCC2	5	.	18µM*	18µM*	16µM*	-27%
CCOC(=O)c1c(S(=O)(=O)N2CCC(C(=O)Nc3ccc(C)cc3C)CC2)c(C)n(C)c1C	.	-6%	1%	-11%	-17%	-3%
CC(=O)c1ccccc1NC(=O)COC(=O)CCC1CCCC1	31	79µM*	1%	-2%	-4%	10%
Cc1cccc(NC(=O)N2CCc3c(sc4c3CCCC4)C2c2ccc(F)cc2)c1 (stereo not drawn)	.	-11%	0%	?	16µM*	-14%
COc1ccc(-n2c(N)c(C(=O)NCc3ccco3)c3nc4ccccc4nc32)c(OC)c1	-18	1%	?	23µM*	?	12%
CCC1=C2CC[C@H]3C(=O)NC(=O)[C@H]3[C@H]2[C@@]2(C)C(=NCC3CC3)OC(=O)N2C1=O	.	7%	.	.	.	.
CCCc1nc2ccc(Cl)cn2c1Cc1ccccc1	21	.	-6%	6.5µM*	4.1µM*	-1%
O=C1c2ccccc2-c2onc3ccc(NCc4ccco4)c1c23	-97*	79µM*	-20%	?	23µM*	0%
Cc1ccsc1CN(C)C(=O)CN1C(=O)NC(c2ccccc2)(c2ccccc2)C1=O	?	0%[56.1 µM]	?	?	-15%	-6%
SMILES	IL-1B inflam inh	TDP1 inh	TGFb inhibitor	DT40 TDP1 CPT	DT40 TDP1 no CPT	HepG2 viability
COc1ccc(C(=O)Nc2ccc(N3CCN(C)CC3)cc2)cc1[N+](=O)[O-]	-7	0%	0%	2%	-1%	-26%
CCC(=O)Nc1nonc1-c1nc2ccccc2n1CC(C)C	-20	1%	4%	23µM*	23µM*	-7%
CCOc1ccc(NC(=O)CCc2c(C)nc3cc(-c4ccc(Cl)cc4)nn3c2C)cc1	.	5%	8%	15µM*	16µM*	0%
CN(C)S(=O)(=O)c1ccc(NC(=S)NC(=O)c2cccs2)cc1	-2	3%	-1%	?	?	-17%
COc1cc(C(=O)NC2CCCCC2)ccc1OCc1ccc(Cl)cc1Cl	-17	2%	20%	-26%	-18%	10%
COc1ccc(OC)c([C@@H]2Nc3ccc(C(=O)O)cc3[C@@H]3C=CC[C@@H]32)c1	.	.	-4%	?	?	8%
CCOC(=O)c1c(C)c(C(=O)NCc2ccc(Cl)cc2)c(C)n1C	.	0%	11%	-14%	-38%	1%
CN(C)c1ccc(NC(=O)CSc2nc(C3CC3)nc3ccccc23)cc1	-16	.	-11%	?	18µM*	-11%
CC(=O)N1CCCc2cc(S(=O)(=O)N(CC(C)C)CC(C)C)ccc21	0	0%	0%	26µM*	?	-45%
CC(C(=O)N1CCCC1)N1CCN(S(=O)(=O)c2ccccc2)CC1 (stereo not drawn)	-5	-1%	27%	-15%	-2%	-4%
CCC1(C)Cc2c(sc3nc(NN)n(C)c(=O)c23)CO1 (stereo not drawn)	52	10%	?	?	?	-63%
CCCC1=Nc2cc(C(=O)NCCN3CCOCC3)ccc2Sc2ccccc21	6	4%	-7%	-26%	1%	-10%
CCOC(=O)c1cccc(NC(=O)c2cncc(Br)c2)c1	10	2%	4%	0%	-19%	-1%
CCc1c(N)nc(N)nc1Nc1ccccc1C	-18	.	-18%	?	16µM*	-10%
